Laboratory results reported in article doi:10.1101/2024.03.05.583629.

target: pT7_6His-AlfaTag-HOXD13 (human, UniProt P35453 263-343); assay: PADIT-seq; conditions: dsDNA, one strand shown
Sequence (P35453 263-343): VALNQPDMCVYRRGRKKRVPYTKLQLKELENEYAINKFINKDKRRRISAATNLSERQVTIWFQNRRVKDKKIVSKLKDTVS

Row | Sequence | binding signal [log2FC]
1 | CTCGAGGATATCAAGATCTGGCCTCGGCATTTTATTAGGAACCTCTAGCTAGCCGACTCACTATAGGGATAATCGCCCTGAGCAAAGACC | 3.28 ± 0.0692
2 | CTCGAGGATATCAAGATCTGGCCTCGGCATTTTACTAGGAACCTCTAGCTAGCCGACTCACTATAGGGATAATCGCCCTGAGCAAAGACC | 3.18 ± 0.0699
3 | CTCGAGGATATCAAGATCTGGCCTCGGCCTTTTAGCTGGAACCTCTAGCTAGCCGACTCACTATAGGGATAATCGCCCTGAGCAAAGACC | -0.366 ± 0.11
4 | CTCGAGGATATCAAGATCTGGCCTCGGCCGTGTAAAAGGAACCTCTAGCTAGCCGACTCACTATAGGGATAATCGCCCTGAGCAAAGACC | 1.58 ± 0.0857
5 | CTCGAGGATATCAAGATCTGGCCTCGGCCGCCCAGAGGGAACCTCTAGCTAGCCGACTCACTATAGGGATAATCGCCCTGAGCAAAGACC | -1.03 ± 0.139
6 | CTCGAGGATATCAAGATCTGGCCTCGGCGTTTTAAAAGGAACCTCTAGCTAGCCGACTCACTATAGGGATAATCGCCCTGAGCAAAGACC | 2.44 ± 0.0598
7 | CTCGAGGATATCAAGATCTGGCCTCGGCCAATTAAAAGGAACCTCTAGCTAGCCGACTCACTATAGGGATAATCGCCCTGAGCAAAGACC | 2.77 ± 0.0792
8 | CTCGAGGATATCAAGATCTGGCCTCGGCAATATAAAAGGAACCTCTAGCTAGCCGACTCACTATAGGGATAATCGCCCTGAGCAAAGACC | 2.41 ± 0.0826
9 | CTCGAGGATATCAAGATCTGGCCTCGGCCCCATAAAAGGAACCTCTAGCTAGCCGACTCACTATAGGGATAATCGCCCTGAGCAAAGACC | 2.77 ± 0.0828
10 | CTCGAGGATATCAAGATCTGGCCTCGGCGTTTTACCGGGAACCTCTAGCTAGCCGACTCACTATAGGGATAATCGCCCTGAGCAAAGACC | 1.01 ± 0.0969
11 | CTCGAGGATATCAAGATCTGGCCTCGGCCTTCCACGCGGAACCTCTAGCTAGCCGACTCACTATAGGGATAATCGCCCTGAGCAAAGACC | -1.1 ± 0.121
12 | CTCGAGGATATCAAGATCTGGCCTCGGCCTTTTAAAGGGAACCTCTAGCTAGCCGACTCACTATAGGGATAATCGCCCTGAGCAAAGACC | 2.37 ± 0.0692
13 | CTCGAGGATATCAAGATCTGGCCTCGGCATTTTAGATGGAACCTCTAGCTAGCCGACTCACTATAGGGATAATCGCCCTGAGCAAAGACC | 0.542 ± 0.096
14 | CTCGAGGATATCAAGATCTGGCCTCGGCCTTTTACTCGGAACCTCTAGCTAGCCGACTCACTATAGGGATAATCGCCCTGAGCAAAGACC | 0.504 ± 0.0906
15 | CTCGAGGATATCAAGATCTGGCCTCGGCAGCATAAAAGGAACCTCTAGCTAGCCGACTCACTATAGGGATAATCGCCCTGAGCAAAGACC | 0.863 ± 0.103
16 | CTCGAGGATATCAAGATCTGGCCTCGGCCTCATAAAAGGAACCTCTAGCTAGCCGACTCACTATAGGGATAATCGCCCTGAGCAAAGACC | 3.06 ± 0.0788
17 | CTCGAGGATATCAAGATCTGGCCTCGGCCGGTTAAAAGGAACCTCTAGCTAGCCGACTCACTATAGGGATAATCGCCCTGAGCAAAGACC | 0.716 ± 0.0773
18 | CTCGAGGATATCAAGATCTGGCCTCGGCGAGCTAAAAGGAACCTCTAGCTAGCCGACTCACTATAGGGATAATCGCCCTGAGCAAAGACC | -0.842 ± 0.11
19 | CTCGAGGATATCAAGATCTGGCCTCGGCGTTTTAGGAGGAACCTCTAGCTAGCCGACTCACTATAGGGATAATCGCCCTGAGCAAAGACC | 1.64 ± 0.105
20 | CTCGAGGATATCAAGATCTGGCCTCGGCGCGGTAAAAGGAACCTCTAGCTAGCCGACTCACTATAGGGATAATCGCCCTGAGCAAAGACC | 0.513 ± 0.0756
21 | CTCGAGGATATCAAGATCTGGCCTCGGCTTTTTAGTAGGAACCTCTAGCTAGCCGACTCACTATAGGGATAATCGCCCTGAGCAAAGACC | 1.62 ± 0.0952
22 | CTCGAGGATATCAAGATCTGGCCTCGGCGCGGAAGCGGGAACCTCTAGCTAGCCGACTCACTATAGGGATAATCGCCCTGAGCAAAGACC | -0.566 ± 0.121
23 | CTCGAGGATATCAAGATCTGGCCTCGGCCTTTTACAGGGAACCTCTAGCTAGCCGACTCACTATAGGGATAATCGCCCTGAGCAAAGACC | 2.83 ± 0.0828
24 | CTCGAGGATATCAAGATCTGGCCTCGGCGTTTTATAGGGAACCTCTAGCTAGCCGACTCACTATAGGGATAATCGCCCTGAGCAAAGACC | 3.33 ± 0.0804
25 | CTCGAGGATATCAAGATCTGGCCTCGGCGTTTTATTCGGAACCTCTAGCTAGCCGACTCACTATAGGGATAATCGCCCTGAGCAAAGACC | 1.73 ± 0.0989
26 | CTCGAGGATATCAAGATCTGGCCTCGGCCTTTTAAACGGAACCTCTAGCTAGCCGACTCACTATAGGGATAATCGCCCTGAGCAAAGACC | 2.06 ± 0.0696
27 | CTCGAGGATATCAAGATCTGGCCTCGGCTTGGTAAAAGGAACCTCTAGCTAGCCGACTCACTATAGGGATAATCGCCCTGAGCAAAGACC | 0.112 ± 0.0883
28 | CTCGAGGATATCAAGATCTGGCCTCGGCTTTTTATGCGGAACCTCTAGCTAGCCGACTCACTATAGGGATAATCGCCCTGAGCAAAGACC | 2.03 ± 0.081
